# Assay results: PubChem BioAssay
# Calls of active or inactive are those of the source. Unless noted, the rule behind the calls is not given here.
# Assays:
# [1] = system: Wnt5a (protein binding on small-molecule microarray); assay: Wnt5a binders on small-molecule microarray, primary screen, biophysical, 635/667 nm fluorescence (AID 1142); details: 635 nm fluorescence, higher = more signal;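 note: fluorescence read at 667 nm with signal to noise per printed feature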
# [2] = cell viability in Huh7 cells, primary screen, cytotoxicity control for HCV replication inhibitor project, CellTiter-Glo luminescence, basal, 48 h (AID 1143); details: Huh7 HCV replicon, higher = more signal, called active from +8 up or from −8 down;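 note: Huh7 hepatoma cells carrying a hepatitis C replication reporter with no stimulus; test concentration not given here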
# [3] = P. aeruginosa biofilm formation inhibitors, primary screen, PAO1 strain, BacTiter-Glo luminescence, LB-PBS (AID 1144); details: 12 h, higher = more signal
# [4] = CREB reporter modulators without forskolin, primary screen, cell-based, PC12, CRE-LacZ reporter, unstimulated (AID 1145); details: no forskolin, luminescence, 4.5 h, higher = more signal, called active from +8 up or from −8 down
# [5] = CREB reporter modulators under forskolin, primary screen, cell-based, PC12, CRE-LacZ reporter, forskolin-stimulated (AID 1146); details: luminescence, 4.5 h, higher = more signal, called active from +8 up or from −8 down;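 note: PC12 cells with 6xCRE LacZ reporter stimulated by forskolin 10 µM; beta-galactosidase reporter signal reflecting CREB driven transcription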
# [6] = molecular target: Streptavidin (Streptomyces avidinii) (UniProt P22629); assay: streptavidin binders on small-molecule microarray, primary screen, artefact control for SMM compound annotation, biophysical, 635/667 nm fluorescence (AID 1147); details: streptavidin binding, higher = more signal;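 note: signal reflects streptavidin binding to arrayed compounds as a control protein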
# Streptavidin (Streptomyces avidinii), sequence (P22629 whole entry, looked up): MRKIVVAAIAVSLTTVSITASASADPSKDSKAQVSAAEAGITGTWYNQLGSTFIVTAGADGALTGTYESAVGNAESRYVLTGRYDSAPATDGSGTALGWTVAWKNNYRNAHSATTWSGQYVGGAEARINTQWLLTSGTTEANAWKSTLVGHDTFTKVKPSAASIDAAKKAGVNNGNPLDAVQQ
# [7] = small-molecule binders of probe aInhba, primary screen, biochemical, small-molecule microarray, 635/667 nm fluorescence (AID 1148); details: higher = more signal;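 note: score merges 667nm spot fluorescence with signal-to-noise for antibody binding to printed compounds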
# Torsin-1A (Homo sapiens) [8] = molecular target: Torsin-1A (Homo sapiens) (UniProt O14656); assay: torsin A binders from cell lysate, primary screen, small-molecule microarray, wild-type, 635/667 nm (AID 1149); details: COS7 hTOR1A-WT lysate, 635 nm fluorescence, higher = more signal
# Torsin-1A (Homo sapiens), sequence (O14656 whole entry, looked up): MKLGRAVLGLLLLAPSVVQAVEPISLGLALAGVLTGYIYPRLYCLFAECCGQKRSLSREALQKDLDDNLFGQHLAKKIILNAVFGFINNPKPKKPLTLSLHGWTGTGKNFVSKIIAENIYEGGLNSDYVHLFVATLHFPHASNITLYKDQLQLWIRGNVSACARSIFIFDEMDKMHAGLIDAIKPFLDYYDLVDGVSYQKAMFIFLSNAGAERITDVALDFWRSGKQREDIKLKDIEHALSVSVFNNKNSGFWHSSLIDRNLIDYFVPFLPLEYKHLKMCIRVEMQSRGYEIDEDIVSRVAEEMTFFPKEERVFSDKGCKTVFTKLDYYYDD
# Torsin-1A (Homo sapiens) [9] = molecular target: Torsin-1A (Homo sapiens) (UniProt O14656); assay: small-molecule binders of mutant TOR1A in lysate, primary screen, cell lysate, small-molecule microarray, COS7 lysate, 635/667 nm fluorescence (AID 1150); details: COS7 hTOR1A mutant lysate, 635 nm fluorescence, higher = more signal;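 note: score pools 667 nm emission and signal to noise measuring lysate protein binding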
# [10] = system: Sonic hedgehog protein (Shh); assay: small-molecule binders of Shh protein, primary screen, biochemical, small-molecule microarray, 635/667 nm fluorescence (AID 1151); details: small-molecule microarray binding, 635 nm fluorescence; higher = more signal;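 note: Shh protein binding to compounds spotted on small-molecule microarray slides; score combines spot fluorescence intensity with signal-to-noise across triplicate slides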
# [11] = E. coli DRC41 culture turbidity changes, primary screen, E. coli filamentation inducer project, strain DRC41, OD650, 48 h (AID 1152);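 note: E. coli MC1000 strain DRC41 lacking acrAB efflux pump and sulA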; details: E. coli DRC41 (acrAB sulA), higher = more signal, called active from +8 up or from −8 down
# [12] = small-molecule binders of probe aLefty1, primary screen, biochemical, small-molecule microarray, 635/667 nm fluorescence (AID 1153); details: higher = more signal;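 note: score merges spot fluorescence with signal-to-noise ratio from the scanned slide images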
# [13] = PSAC antagonists in infected red cells, primary screen, cell-based, P. falciparum Indochina, OD700, 1 h (AID 1154); details: P. falciparum Indochina infected RBC osmotic lysis, higher = more signal, called active from +8 up or from −8 down
# [14] = PSAC antagonists in infected red cells, primary screen, cell-based, P. falciparum Indochina, OD700, 2 h (AID 1155);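 note: lysis reports solute entry through the parasite surface anion channel PSAC; channel blockers reduce lysis of infected cells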; details: P. falciparum Indochina infected erythrocytes, osmotic lysis OD700; higher = more signal, called active from +8 up or from −8 down
# [15] = osmotic lysis modulators in infected erythrocytes, primary screen, PSAC antagonist project, cell-based, P. falciparum Indochina, OD700, 3 h (AID 1156); details: higher = more signal, called active from +8 up or from −8 down
# [16] = PSAC antagonists in infected red cells, primary screen, cell-based, P. falciparum Indochina, OD700, 18 h (AID 1157); details: P. falciparum Indochina infected erythrocytes, osmotic lysis OD700, 18 h; higher = more signal, called active from +8 up or from −8 down
# [17] = modulators of S6 phosphorylation in cells, primary screen, cell-based, A549, cytoblot, luminescence, serum-stimulated (AID 1158); details: A549 phospho-S6 cytoblot, 5 h, higher = more signal;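 note: serum-stimulated A549 lung adenocarcinoma cells; signal is phosphorylated S6 detected by cytoblot immunostaining with HRP secondary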
# [18] = molecular target: NADPH oxidase 2 (Homo sapiens) (UniProt P04839); assay: NOX2-dependent H2O2 signal modulators, primary screen, NOX inhibitor project, cell-based, HEK293-NOX2, PMA-stimulated, Amplex Red fluorescence (AID 1159); details: 45 min, higher = more signal, called active from +8 up or from −8 down; note: test concentration not given here
# NADPH oxidase 2 (Homo sapiens), sequence (P04839 whole entry, looked up): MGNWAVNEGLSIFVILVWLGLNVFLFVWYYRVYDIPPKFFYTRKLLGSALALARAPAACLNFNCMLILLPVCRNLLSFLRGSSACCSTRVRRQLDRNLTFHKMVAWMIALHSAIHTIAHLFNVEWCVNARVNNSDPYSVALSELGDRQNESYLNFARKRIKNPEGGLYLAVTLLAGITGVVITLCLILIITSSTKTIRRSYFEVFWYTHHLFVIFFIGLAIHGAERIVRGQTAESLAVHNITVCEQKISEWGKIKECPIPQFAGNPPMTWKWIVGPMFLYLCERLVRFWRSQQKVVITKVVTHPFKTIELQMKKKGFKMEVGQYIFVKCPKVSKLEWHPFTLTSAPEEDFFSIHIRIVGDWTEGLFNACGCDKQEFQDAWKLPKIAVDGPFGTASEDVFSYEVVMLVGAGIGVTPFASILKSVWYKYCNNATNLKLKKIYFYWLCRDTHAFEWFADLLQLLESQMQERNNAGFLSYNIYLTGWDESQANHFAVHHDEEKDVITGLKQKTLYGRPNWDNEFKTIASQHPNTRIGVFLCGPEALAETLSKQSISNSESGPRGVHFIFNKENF
# [19] = molecular target: NADPH oxidase 4 (Homo sapiens) (UniProt Q9NPH5); assay: NOX4-dependent H2O2 signal modulators, primary screen, NOX inhibitor project, cell-based, HEK293-NOX4, tetracycline-induced, Amplex Red fluorescence (AID 1160); details: 45 min, higher = more signal, called active from +8 up or from −8 down
# NADPH oxidase 4 (Homo sapiens), sequence (Q9NPH5 whole entry, looked up): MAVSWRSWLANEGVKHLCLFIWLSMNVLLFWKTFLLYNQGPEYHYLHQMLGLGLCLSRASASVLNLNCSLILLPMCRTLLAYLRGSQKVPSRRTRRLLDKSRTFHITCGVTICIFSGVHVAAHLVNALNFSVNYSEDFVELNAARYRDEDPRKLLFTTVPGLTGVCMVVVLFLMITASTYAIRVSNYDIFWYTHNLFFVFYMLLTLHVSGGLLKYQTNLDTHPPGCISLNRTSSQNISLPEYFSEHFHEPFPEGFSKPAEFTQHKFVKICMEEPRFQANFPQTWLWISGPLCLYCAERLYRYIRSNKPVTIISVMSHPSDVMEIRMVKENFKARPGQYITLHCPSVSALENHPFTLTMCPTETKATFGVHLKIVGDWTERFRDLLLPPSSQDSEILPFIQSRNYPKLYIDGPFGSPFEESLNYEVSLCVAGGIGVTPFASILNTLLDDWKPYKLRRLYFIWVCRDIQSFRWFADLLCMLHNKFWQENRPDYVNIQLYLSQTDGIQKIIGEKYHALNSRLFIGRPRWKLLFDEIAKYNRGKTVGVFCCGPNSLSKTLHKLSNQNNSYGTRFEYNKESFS
# [20] = molecular target: NADPH oxidase 5 (Homo sapiens) (UniProt Q96PH1); assay: NOX5-dependent H2O2 signal modulators, primary screen, NOX inhibitor project, cell-based, HEK293-NOX5, Amplex Red fluorescence (AID 1161); details: HEK293-NOX5, ionomycin, 45 min, higher = more signal
# NADPH oxidase 5 (Homo sapiens), sequence (Q96PH1 whole entry, looked up): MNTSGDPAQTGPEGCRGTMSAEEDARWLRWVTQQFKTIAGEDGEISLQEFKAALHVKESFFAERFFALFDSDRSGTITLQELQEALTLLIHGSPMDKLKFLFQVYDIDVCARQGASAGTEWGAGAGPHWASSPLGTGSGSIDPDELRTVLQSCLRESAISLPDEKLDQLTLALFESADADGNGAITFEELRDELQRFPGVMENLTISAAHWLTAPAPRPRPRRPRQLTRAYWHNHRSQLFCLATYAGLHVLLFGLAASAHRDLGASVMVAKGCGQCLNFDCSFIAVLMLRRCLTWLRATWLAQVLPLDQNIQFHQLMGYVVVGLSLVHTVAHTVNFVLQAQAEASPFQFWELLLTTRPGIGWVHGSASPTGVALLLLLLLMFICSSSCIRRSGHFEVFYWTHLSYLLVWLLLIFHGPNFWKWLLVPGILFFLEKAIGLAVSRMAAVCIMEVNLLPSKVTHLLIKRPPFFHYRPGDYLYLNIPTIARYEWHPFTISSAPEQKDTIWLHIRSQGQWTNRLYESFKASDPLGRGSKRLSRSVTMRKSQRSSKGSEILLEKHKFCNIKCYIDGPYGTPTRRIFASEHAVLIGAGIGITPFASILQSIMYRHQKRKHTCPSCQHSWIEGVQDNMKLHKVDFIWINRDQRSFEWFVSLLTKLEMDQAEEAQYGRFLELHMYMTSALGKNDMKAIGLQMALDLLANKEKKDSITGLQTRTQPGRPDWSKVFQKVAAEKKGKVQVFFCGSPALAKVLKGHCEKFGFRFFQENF
Compound,composite z-score [1],z-score [2],z-score [3],z-score [4],z-score [5],composite z-score [6],composite z-score [7],composite z-score (Torsin-1A (Homo sapiens) [8]),composite z-score (Torsin-1A (Homo sapiens) [9]),composite z-score [10],z-score [11],composite z-score [12],z-score [13],z-score [14],z-score [15],z-score [16],z-score [17],z-score [18],z-score [19],z-score [20]
COc1ccc([Si](C)(C)[C@H]2[C@H](CC(=O)N3Cc4ccccc4C[C@H]3CO)O[C@@]3(C(=O)N(Cc4ccc(N5CCC5=O)cc4)c4ccccc43)[C@@H]2C)cc1,0.66,-6.48 (inactive),0.522 (inactive),0.656 (inactive),-0.317 (inactive),0.679,0.256,1.27,0.574,1.85,0.97 (inactive),0.874,6.86 (inactive),1.45 (inactive),1.46 (inactive),1.11 (inactive),0.414,-0.241 (inactive),0.465 (inactive),-1.64
[N-]=[N+]=NCc1ccccc1C[C@]1(C(=O)N2CCOCC2)N=C(c2ccc(OCCCO)cc2)O[C@H]1c1ccccc1N=[N+]=[N-],0.774,-5.5 (inactive),-0.447 (inactive),-0.0017 (inactive),-1.86 (inactive),0.808,0.0179,1.49,1.44,1.02,0.97 (inactive),0.043,30 (active),25.3 (active),2.34 (inactive),1.92 (inactive),1.73,-6.05 (inactive),-2.96 (inactive),-2.7
CC(C)(C)OC(=O)CC[C@@]1(C(=O)NCC(O)CO)N=C(c2ccc(OCCCO)cc2)O[C@@H]1c1ccccc1N=[N+]=[N-] (stereo not given in full),0.849,-0.371 (inactive),-1.18 (inactive),-0.183 (inactive),-0.173 (inactive),1.85,0.289,1.45,1.76,0.146,1.99 (inactive),0.379,31.9 (active),28.4 (active),3.82 (inactive),7.71 (inactive),0.123,-2.77 (inactive),1.03 (inactive),-1.85
CC(C)c1ccc(NN2C(C(O)C(c3ccccc3)c3ccccc3)C=CC3C(=O)N(c4ccccc4)C(=O)C32)cc1 (stereo not given),0.359,-0.29 (inactive),-0.281 (inactive),-0.322 (inactive),1.3 (inactive),1.3,0.246,0.792,0.936,-0.0266,-1.98 (inactive),0.497,0.363 (inactive),1.32 (inactive),0.771 (inactive),0.948 (inactive),-0.582,-1 (inactive),-4.56 (inactive),-4.98
CN(C)C(=O)[C@]1(Cc2ccccc2N=[N+]=[N-])N=C(c2ccc(OCCCO)cc2)O[C@@H]1c1ccccc1,0.8,-4.59 (inactive),1.77 (inactive),0.69 (inactive),-2.15 (inactive),1.4,0.0928,-0.09,0.902,0.0763,0.327 (inactive),0.112,30.2 (active),27.5 (active),2.4 (inactive),2.53 (inactive),1.38,-0.906 (inactive),-0.433 (inactive),-1.67
O=C1O[C@H](c2ccccc2)[C@H](c2ccccc2)N2[C@H]1[C@@H](C(=O)O)[C@]1(C(=O)Nc3ccc(C#CC4=CCCCC4)cc31)[C@H]2c1ccccc1OCCO,1.02,-4.67 (inactive),-0.177 (inactive),17.1 (active),26.1 (active),1.97,0.17,0.849,0.516,0.892,-0.611 (inactive),1.44,-1.84 (inactive),-1.36 (inactive),-14.6 (active),-1.92 (inactive),0.296,2.51 (inactive),-1.94 (inactive),-1.08
COC(=O)[C@@]1(Cc2ccc(F)cc2)[C@@H]2[C@@H](CC(=O)[C@H]2CC(=O)C(=O)N(C)C)CN1C(=O)c1ccccc1,0.618,-2.42 (inactive),0.215 (inactive),0.576 (inactive),0.245 (inactive),1.91,0.242,0.447,0.884,-0.552,-1.78 (inactive),0.334,2.32 (inactive),0.723 (inactive),0.806 (inactive),0.961 (inactive),-0.761,0.366 (inactive),-0.21 (inactive),0.256
C=CCC(OC(C)=O)[C@@H]1[C@@H](N(Cc2ccc(-c3cccc(C(F)(F)F)c3)o2)C(=O)Cc2ccc(F)cc2)c2cc(OCCCO)ccc2N1C(=O)Cc1ccc(OC)cc1 (stereo not given in full),-0.186,-0.705 (inactive),-1.63 (inactive),0.236 (inactive),0.239 (inactive),-1.07,-0.183,-2.21,-0.945,0.392,0.29 (inactive),-0.191,2.58 (inactive),-0.307 (inactive),-0.876 (inactive),-0.668 (inactive),0.317,-2.17 (inactive),0.269 (inactive),-0.0149
